“And” between values parts separate entries of the source, which are not always exact repeats. Identical values can stand only once. Inconclusive results are not listed. The source made the active and inactive calls. Unless noted, calls follow the shape of the dose curve; as a rule, active = well fitted curve in either direction with a large enough effect (not every such curve was filed as active); inconclusive = small, poorly fitted or top-dose-only effect, or another doubt; inactive = flat fitted curve, though single readings scatter.
How the values were obtained:
[1] = AP1 Signaling Pathway (AID 357); conditions: ME-180 AP-1-bla reporter, EGF-induced, beta-lactamase ratio, 5 h;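 also: ME-180 reporter cells stimulated with EGF at its EC50 level; % is scaled to controls: 0 for no effect and ±100 for the full control effect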
In short: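 Cells are seeded overnight, exposed to compound titrations and an EC50 level of EGF for 5 hours at 37 °C, then loaded with CCF4 dye for 2.5 hours. Beta-lactamase activity under the AP-1 element is read as a blue/green ratio.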

[2] = Stat Signaling Pathway (AID 446); conditions: ME-180 (cervical carcinoma) SIE beta-lactamase reporter, IL-6 stimulated, 5 h;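 also: ME-180 cervical cancer cells given 40 pM IL-6 alongside compound; SIE-controlled beta-lactamase reporter measured as 460/530 nm FRET emission ratio; % is scaled to controls: 0 for no effect and ±100 for the full control effect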
In short: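 IL-6/STAT signaling read in ME-180 cells via an SIE beta-lactamase reporter. Stimulus was 40 pM IL-6 (its AC50) for 5 hrs, so both activation and inhibition register.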

[3] = biological target: Glucocorticoid receptor (Homo sapiens) (UniProt P04150); assay: GR-GFP Redistribution (AID 450;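 active = compounds whose dose series gives a full or clear partial fitted curve of increased nuclear translocation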; also: potency is read from the fitted curve at half-maximal effect); conditions: U2OS GR-GFP nuclear translocation, laser cytometry, 2 h
[4] = biological target: Mitogen-activated protein kinase 10 (Mus musculus) (UniProt Q61831); assay: JNK3 AlphaScreen Assay (AID 530); conditions: JNK3 lysate, c-Jun phosphorylation; series mostly up to 57.1 µM;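 also: kinase came from lysate of stimulated human HepG2 cells; signal reports phosphorylation of biotinylated GST-cJun 1-79 at Ser73 with 10 µM ATP; % is scaled to controls: 0 for no effect and ±100 for the full control effect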
In short: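 Inhibitors reduce antibody binding to phosphorylated biotin-cJun, lowering AlphaScreen luminescence. Lysates from HepG2 cells pre-activated by IL-1beta plus TNF-alpha supplied JNK3; compounds were titrated.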

[5] = biological target: 3',5'-cyclic-AMP phosphodiesterase 4B (Homo sapiens) (UniProt Q07343); assay: qHTS Assay for Inhibitors of PDE-IV (AID 607; active = well fitted activation curve with a large enough effect in the main read-out, with a control signal flat, not every such curve was filed as active; also: % of control where 0% means no effect); conditions: HEK293 ACTOne CNG channel cells, membrane potential fluorescence; series mostly up to 22.9 µM
In short: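 Live HEK293 cells with a modified cyclic nucleotide-gated (CNG) channel report intracellular cAMP via membrane-potential dye fluorescence (ex 535/em 590 nm). Endogenous PDE-IV was targeted. Compounds were tested at up to 22.9 uM final; RO 20-1724 100 uM served as control.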

[6] = biological target: Cytochrome P450 1A2 (Homo sapiens) (UniProt P05177); assay: p450-cyp1a2 (AID 410; calls by dose curve; also: potency is read from the fitted curve at half-maximal effect;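 as to activity change, negative = inhibition: -100% = full effect of reference inhibitor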); conditions: recombinant CYP1A2, luciferin-ME demethylation, luminescence; series mostly up to 57 µM
In short: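 Luminescent readout of luciferin formed from Luciferin-ME by human CYP1A2; data normalized against complete inhibition by 57 uM furafylline. Enzyme 20nM, substrate 100uM at Km, 100mM KPO4 buffer, 60 min reaction at room temperature.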

[7] = NFAT Signaling Pathway (AID 444); conditions: Jurkat NFAT-bla M1, carbachol, beta-lactamase ratio, 5 h;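 also: carbachol stimulus at about its EC50 of 1 µM final; % is scaled to controls: 0 for no effect and ±100 for the full control effect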
In short: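 Jurkat cells carrying an NFAT-driven β-lactamase reporter and co-transfected muscarinic M1 receptor were treated with compound plus carbachol (1 uM final, an EC50 level) for 5 h at 37 °C. CCF4 loading followed for 1 h at RT; 460/530 nm ratio gave %activity.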

Chain of 3',5'-cyclic-AMP phosphodiesterase 4B (Homo sapiens) (Q07343 whole entry, looked up): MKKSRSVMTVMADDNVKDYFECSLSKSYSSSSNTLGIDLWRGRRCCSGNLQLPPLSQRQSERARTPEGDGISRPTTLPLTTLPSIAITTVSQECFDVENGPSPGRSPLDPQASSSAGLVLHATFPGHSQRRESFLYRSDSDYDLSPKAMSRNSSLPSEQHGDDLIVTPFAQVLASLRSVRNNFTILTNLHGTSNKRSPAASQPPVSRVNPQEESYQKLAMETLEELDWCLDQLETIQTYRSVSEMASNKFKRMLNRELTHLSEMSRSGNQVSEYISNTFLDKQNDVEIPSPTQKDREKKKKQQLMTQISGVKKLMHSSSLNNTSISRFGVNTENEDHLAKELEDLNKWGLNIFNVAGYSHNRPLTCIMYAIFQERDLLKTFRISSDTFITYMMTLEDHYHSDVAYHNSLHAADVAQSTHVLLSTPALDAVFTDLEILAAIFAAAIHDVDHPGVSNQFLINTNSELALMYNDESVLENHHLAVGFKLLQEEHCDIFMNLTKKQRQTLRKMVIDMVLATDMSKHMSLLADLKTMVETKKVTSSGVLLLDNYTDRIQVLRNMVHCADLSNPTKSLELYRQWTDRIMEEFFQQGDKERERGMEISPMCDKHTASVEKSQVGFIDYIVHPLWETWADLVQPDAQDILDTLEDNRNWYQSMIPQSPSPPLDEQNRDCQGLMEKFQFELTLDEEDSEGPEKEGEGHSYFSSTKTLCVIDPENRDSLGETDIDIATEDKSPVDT
Chain of Cytochrome P450 1A2 (Homo sapiens) (P05177 whole entry, looked up): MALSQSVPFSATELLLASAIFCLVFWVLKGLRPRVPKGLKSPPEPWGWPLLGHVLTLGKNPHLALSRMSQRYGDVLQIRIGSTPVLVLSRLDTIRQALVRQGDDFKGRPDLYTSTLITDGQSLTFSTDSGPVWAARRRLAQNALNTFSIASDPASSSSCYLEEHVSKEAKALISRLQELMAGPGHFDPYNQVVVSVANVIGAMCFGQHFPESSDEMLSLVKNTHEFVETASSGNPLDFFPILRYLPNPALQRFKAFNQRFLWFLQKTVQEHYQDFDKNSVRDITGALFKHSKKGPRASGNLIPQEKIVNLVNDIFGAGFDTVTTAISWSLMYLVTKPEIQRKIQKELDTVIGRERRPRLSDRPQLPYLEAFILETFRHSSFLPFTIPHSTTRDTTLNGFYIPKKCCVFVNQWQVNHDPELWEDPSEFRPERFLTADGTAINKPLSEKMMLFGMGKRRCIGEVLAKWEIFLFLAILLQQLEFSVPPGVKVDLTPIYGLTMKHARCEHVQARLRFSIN
Chain of Glucocorticoid receptor (Homo sapiens) (P04150 whole entry, looked up): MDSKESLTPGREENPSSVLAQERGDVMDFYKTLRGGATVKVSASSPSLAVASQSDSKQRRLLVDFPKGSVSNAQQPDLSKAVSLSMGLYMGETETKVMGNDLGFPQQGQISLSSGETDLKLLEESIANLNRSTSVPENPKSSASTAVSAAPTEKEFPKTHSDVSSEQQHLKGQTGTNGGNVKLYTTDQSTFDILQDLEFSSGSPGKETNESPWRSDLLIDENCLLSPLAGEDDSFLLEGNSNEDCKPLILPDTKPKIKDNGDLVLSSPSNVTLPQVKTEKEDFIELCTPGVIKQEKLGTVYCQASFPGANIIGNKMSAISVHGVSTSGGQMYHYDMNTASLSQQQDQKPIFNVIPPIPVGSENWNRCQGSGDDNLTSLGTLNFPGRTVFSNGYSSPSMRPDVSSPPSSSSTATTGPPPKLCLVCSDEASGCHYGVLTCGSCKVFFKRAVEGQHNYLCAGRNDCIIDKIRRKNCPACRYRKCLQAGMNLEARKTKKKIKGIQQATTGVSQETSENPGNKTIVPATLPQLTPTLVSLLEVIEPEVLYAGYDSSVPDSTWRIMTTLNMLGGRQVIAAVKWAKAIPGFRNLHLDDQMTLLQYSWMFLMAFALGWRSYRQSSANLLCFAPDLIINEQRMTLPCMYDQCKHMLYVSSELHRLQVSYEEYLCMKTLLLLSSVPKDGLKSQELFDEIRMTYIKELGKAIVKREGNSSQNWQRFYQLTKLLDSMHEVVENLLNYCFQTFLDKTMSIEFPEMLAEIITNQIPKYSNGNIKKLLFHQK

S=C(NC1CCCCC1)N1CCC(c2cnc[nH]2)CC1
inactive: activity change, negative = inhibition ([1]; at 38 µM (top of the series)) -10.5% | activity, negative = inhibition ([2]; at 38 µM (top of the series)) 6.17% | Potency [3] > 46 µM | outcome [4] | Potency [5]

Cn1cnc(CCN)c1
inactive: activity change, negative = inhibition ([1]; at 38 µM (top of the series)) 7.44% | Potency [6] | activity change, negative = inhibition ([7]; at 38 µM (top of the series)) 6.43% | activity, negative = inhibition ([2]; at 38 µM (top of the series)) 0.0099% | Potency [3] > 46 µM | outcome [4] | Potency [5]

NCc1cc(=O)[nH]o1
inactive: activity change, negative = inhibition ([1]; at 38 µM (top of the series)) 1.2% | Potency [6] | activity change, negative = inhibition ([7]; at 38 µM (top of the series)) 7.89% | activity, negative = inhibition ([2]; at 38 µM (top of the series)) -1.4% | Potency [3] > 46 µM | outcome [4] | Potency [5]

CNCCc1ccc(O)c(O)c1
inactive: activity change, negative = inhibition ([1]; at 38 µM (top of the series)) -12.9% | activity change, negative = inhibition ([7]; at 38 µM (top of the series)) 4.43% | activity, negative = inhibition ([2]; at 38 µM (top of the series)) -23.7% | Potency [3] > 46 µM | outcome [4] | Potency [5]

Cc1nccc2c1[nH]c1ccccc12
active: Potency [6] 3.98 µM and 1.26 µM and 631 nM
inactive: activity change, negative = inhibition ([1]; at 17.2 µM (top of the series)) -6.36% | activity change, negative = inhibition ([1]; at 38 µM (top of the series)) -14.9% | activity change, negative = inhibition ([7]; at 17.2 µM (top of the series)) -12.1% | activity change, negative = inhibition ([7]; at 38 µM (top of the series)) -12.6% | activity, negative = inhibition ([2]; at 17.2 µM (top of the series)) 1.58% | activity, negative = inhibition ([2]; at 38 µM (top of the series)) 11% | Potency [3] > 46 µM and > 20.6 µM | outcome [4] | Potency [5]

NCCc1c[nH]c2ccc(O)cc12
inactive: activity change, negative = inhibition ([1]; at 17.2 µM (top of the series)) 7.63% | activity change, negative = inhibition ([1]; at 38 µM (top of the series)) 7.62% | activity change, negative = inhibition ([7]; at 17.2 µM (top of the series)) -8.4% | activity change, negative = inhibition ([7]; at 38 µM (top of the series)) 4.18% | activity, negative = inhibition ([2]; at 17.2 µM (top of the series)) -0.625% | activity, negative = inhibition ([2]; at 38 µM (top of the series)) -13.2% | Potency [3] > 46 µM and > 20.6 µM | outcome [4] | Potency [5]
active: Potency [6] 7.94 µM and 2 µM

Clc1cnc(Oc2ccc(Oc3ncc(Cl)cc3Cl)cc2)c(Cl)c1
inactive: activity change, negative = inhibition ([1]; at 38 µM (top of the series)) 8.39% | Potency [6] | activity, negative = inhibition ([2]; at 38 µM (top of the series)) 1.75% | Potency [3] > 46 µM | outcome [4] | Potency [5]

c1ccc2sc(C3(N4CCCCC4)CCCCC3)cc2c1
inactive: activity change, negative = inhibition ([1]; at 38 µM (top of the series)) -1.54% | Potency [6] | activity, negative = inhibition ([2]; at 38 µM (top of the series)) -24.8% | Potency [3] > 46 µM | outcome [4] | Potency [5]

CCCN1CCC[C@H](c2cccc(O)c2)C1
inactive: activity change, negative = inhibition ([1]; at 38 µM (top of the series)) -0.74% and -8.16% | Potency [6] | activity change, negative = inhibition ([7]; at 38 µM (top of the series)) -6.4% and -13.2% | activity, negative = inhibition ([2]; at 38 µM (top of the series)) 0.0297% and 5.34% | Potency [3] > 46 µM | outcome [4] | Potency [5]
